Consider one sequence from publication PMC7862700, “An all-to-all approach to the identification of sequence-specific readers for epigenetic DNA modifications on cytosine”.

Experiment in all cases: DAPPL (digital affinity profiling via proximity ligation, sequencing); 10 mM Tris-HCl pH 7.5, 50 mM NaCl, 1 mM DTT, 4% glycerol, room temperature, 30 min; GST-TFs on glutathione beads, 16-mer random dsDNA library, 0.1% formaldehyde crosslink after washing; high values mean tight binding
One assay concerns the target T1, FLI1 (Homo sapiens, UniProt Q01543 1-452).
T1 sequence: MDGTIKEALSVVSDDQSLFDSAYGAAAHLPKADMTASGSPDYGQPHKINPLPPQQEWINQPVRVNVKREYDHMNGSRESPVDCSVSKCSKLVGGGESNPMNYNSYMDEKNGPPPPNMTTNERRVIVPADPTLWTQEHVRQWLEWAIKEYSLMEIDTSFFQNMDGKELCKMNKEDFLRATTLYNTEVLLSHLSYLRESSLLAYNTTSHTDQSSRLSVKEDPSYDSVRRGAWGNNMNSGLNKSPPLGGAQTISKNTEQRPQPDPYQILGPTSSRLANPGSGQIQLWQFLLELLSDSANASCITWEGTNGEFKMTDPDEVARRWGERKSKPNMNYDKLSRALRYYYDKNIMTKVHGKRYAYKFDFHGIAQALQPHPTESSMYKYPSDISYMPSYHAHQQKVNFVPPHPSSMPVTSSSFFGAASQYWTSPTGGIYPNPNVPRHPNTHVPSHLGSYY
Particulars: protein: recombinant; tags: N-terminal GST; dsDNA, one strand shown. The essentials: (§1)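 Sequencing on an Illumina NextSeq500 followed washing, crosslinking with 0.1% formaldehyde, proximity ligation (BsaI/T4 ligase, 1 h, 37 °C) and PCR amplification of pools that had been incubated for 30 min at room temperature with 200 nmole of a random double-stranded 16-mer DNA library in Tris/NaCl/DTT/glycerol buffer. Each pool held DNA-barcoded human transcription factors, expressed in yeast as GST fusions and captured on glutathione beads, plus a tag-only sample. Binding signal is a hexamer's read frequency for a factor divided by its frequency in the tag-only sample.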

A further assay concerns the target T2, ELK1 (Homo sapiens, UniProt P19419 1-428).
T2 sequence: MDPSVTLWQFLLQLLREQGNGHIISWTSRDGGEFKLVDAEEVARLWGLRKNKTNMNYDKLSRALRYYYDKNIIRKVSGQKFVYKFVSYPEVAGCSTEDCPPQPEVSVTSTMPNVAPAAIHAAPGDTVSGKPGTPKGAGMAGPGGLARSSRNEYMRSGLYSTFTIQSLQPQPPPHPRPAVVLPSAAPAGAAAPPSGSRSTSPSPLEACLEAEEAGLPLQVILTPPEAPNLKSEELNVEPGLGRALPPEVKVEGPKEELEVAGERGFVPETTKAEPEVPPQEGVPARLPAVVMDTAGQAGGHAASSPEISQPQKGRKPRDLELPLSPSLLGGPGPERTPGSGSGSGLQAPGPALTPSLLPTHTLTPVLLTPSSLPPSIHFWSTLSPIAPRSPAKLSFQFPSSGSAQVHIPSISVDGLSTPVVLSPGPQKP
The settings on record: protein: recombinant; tags: N-terminal GST; dsDNA, one strand shown. The essentials: as §1

The next assay deals with T3, GABPA (Homo sapiens, UniProt Q06546 1-454).
T3 sequence: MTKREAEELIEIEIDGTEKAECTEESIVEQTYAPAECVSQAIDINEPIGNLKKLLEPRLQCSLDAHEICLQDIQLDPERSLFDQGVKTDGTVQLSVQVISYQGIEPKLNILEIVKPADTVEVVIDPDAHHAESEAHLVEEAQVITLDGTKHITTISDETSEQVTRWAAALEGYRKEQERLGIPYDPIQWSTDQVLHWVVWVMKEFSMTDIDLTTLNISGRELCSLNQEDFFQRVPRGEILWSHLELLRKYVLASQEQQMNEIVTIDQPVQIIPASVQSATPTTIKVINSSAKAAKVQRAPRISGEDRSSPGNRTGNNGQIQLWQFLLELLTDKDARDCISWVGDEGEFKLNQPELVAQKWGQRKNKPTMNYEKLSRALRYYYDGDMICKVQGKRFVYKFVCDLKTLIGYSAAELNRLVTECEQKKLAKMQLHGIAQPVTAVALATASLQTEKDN
Particulars: protein: recombinant; tags: N-terminal GST; dsDNA, one strand shown. The essentials:
as §1

The next assay deals with T4, ERG (Homo sapiens, UniProt P11308 1-479).
T4 sequence: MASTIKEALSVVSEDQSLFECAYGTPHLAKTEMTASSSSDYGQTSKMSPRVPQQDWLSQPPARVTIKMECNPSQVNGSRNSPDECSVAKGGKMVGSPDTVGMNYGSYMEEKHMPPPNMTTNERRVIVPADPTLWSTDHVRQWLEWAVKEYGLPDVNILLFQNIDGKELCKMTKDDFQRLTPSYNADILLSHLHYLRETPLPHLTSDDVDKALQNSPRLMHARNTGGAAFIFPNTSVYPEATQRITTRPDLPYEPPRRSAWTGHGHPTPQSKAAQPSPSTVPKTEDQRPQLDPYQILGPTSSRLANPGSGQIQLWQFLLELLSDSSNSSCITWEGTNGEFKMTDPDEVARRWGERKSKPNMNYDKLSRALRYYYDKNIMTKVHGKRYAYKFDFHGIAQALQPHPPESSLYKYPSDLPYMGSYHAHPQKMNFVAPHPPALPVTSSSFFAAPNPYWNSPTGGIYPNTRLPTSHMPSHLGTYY
Particulars: protein: recombinant; tags: N-terminal GST; dsDNA, one strand shown. The essentials:
as §1

The target of another assay is ELF1 (Homo sapiens, UniProt P32519 1-619). Particulars: protein: recombinant; tags: N-terminal GST; dsDNA, one strand shown. The essentials: as §1
The next assay has as its target T5, EHF (Homo sapiens, UniProt Q9NZC4 1-300).
T5 sequence: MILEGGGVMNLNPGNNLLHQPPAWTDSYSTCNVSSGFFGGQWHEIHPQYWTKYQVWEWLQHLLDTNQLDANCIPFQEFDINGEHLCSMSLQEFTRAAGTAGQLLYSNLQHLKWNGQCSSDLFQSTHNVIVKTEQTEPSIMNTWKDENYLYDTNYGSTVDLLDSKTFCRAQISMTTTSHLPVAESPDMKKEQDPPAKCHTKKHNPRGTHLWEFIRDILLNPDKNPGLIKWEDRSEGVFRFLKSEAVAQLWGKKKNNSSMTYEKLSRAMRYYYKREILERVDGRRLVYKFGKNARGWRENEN
Particulars: protein: recombinant; tags: N-terminal GST; dsDNA, one strand shown. The essentials: as §1

Another assay deals with SPI1 (Homo sapiens, UniProt P17947 1-270). Particulars: protein: recombinant; tags: N-terminal GST; dsDNA, one strand shown. The essentials:
as §1

Another assay concerns the target SPIB (Homo sapiens, UniProt Q01892 1-262). Particulars: protein: recombinant; tags: N-terminal GST; dsDNA, one strand shown. The essentials: as §1
The target in another assay is T6, ELK3 (Homo sapiens, UniProt P41970 1-407).
T6 sequence: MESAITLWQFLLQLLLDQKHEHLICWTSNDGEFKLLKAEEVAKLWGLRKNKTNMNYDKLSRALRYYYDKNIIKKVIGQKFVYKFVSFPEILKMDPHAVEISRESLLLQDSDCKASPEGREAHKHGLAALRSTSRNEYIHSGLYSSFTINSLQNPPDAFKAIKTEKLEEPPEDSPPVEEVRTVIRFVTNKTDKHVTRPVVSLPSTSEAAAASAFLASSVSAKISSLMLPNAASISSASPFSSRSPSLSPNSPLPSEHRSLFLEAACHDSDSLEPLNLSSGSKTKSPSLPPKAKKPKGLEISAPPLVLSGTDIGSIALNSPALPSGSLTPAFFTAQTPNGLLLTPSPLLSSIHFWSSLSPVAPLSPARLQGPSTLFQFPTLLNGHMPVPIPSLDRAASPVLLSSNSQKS
The settings on record: protein: recombinant; tags: N-terminal GST; dsDNA, one strand shown. The gist of the method: as §1

The next assay deals with T7, FEV (Homo sapiens, UniProt Q99581 1-238).
T7 sequence: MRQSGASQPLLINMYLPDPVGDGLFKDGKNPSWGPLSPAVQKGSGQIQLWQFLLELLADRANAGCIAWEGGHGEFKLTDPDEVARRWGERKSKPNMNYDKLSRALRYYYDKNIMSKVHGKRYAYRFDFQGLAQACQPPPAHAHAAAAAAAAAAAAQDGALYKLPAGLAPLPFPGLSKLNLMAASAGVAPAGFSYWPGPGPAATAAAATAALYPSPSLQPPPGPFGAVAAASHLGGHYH
The settings on record: protein: recombinant; tags: N-terminal GST; dsDNA, one strand shown. The essentials:
as §1

Another assay addresses ETV5 (Homo sapiens, UniProt P41161 1-510). The settings on record: protein: recombinant; tags: N-terminal GST; dsDNA, one strand shown. The gist of the method:
as §1

Another assay deals with HSF1 (Homo sapiens, UniProt Q00613 1-529). Particulars: protein: recombinant; tags: N-terminal GST; chain copies: 3; dsDNA, one strand shown. The essentials: as §1
The next assay addresses T8, SPIC (Homo sapiens, UniProt Q8N5J4 1-248).
T8 sequence: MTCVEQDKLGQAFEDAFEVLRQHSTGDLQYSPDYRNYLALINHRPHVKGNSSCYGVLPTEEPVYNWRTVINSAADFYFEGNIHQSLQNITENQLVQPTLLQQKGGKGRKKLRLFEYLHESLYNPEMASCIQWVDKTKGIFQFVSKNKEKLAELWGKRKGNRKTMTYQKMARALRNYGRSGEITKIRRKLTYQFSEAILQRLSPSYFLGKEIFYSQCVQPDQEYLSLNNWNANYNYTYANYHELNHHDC
The settings on record: protein: recombinant; tags: N-terminal GST; dsDNA, one strand shown. The gist of the method: as §1

The target of another assay is ELF4 (Homo sapiens, UniProt Q99607 1-663). The settings on record: protein: recombinant; tags: N-terminal GST; dsDNA, one strand shown. The gist of the method: as §1
For a further assay, the target named is T9, ELK4 (Homo sapiens, UniProt P28324-2 1-405).
T9 sequence: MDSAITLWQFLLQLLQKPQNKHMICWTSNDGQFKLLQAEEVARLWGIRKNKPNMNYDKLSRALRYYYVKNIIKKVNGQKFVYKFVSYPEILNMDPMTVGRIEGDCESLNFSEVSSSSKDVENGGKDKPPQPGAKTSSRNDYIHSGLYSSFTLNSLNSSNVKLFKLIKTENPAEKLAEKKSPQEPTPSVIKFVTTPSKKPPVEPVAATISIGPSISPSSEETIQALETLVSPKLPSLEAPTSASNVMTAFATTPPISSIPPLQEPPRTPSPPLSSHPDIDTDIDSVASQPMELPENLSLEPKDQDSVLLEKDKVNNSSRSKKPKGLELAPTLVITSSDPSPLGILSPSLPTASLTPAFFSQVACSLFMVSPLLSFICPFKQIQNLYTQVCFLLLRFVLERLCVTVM
The settings on record: protein: recombinant; tags: N-terminal GST; dsDNA, one strand shown. The gist of the method:
as §1

For another assay, the target named is T10, ETV2 (Homo sapiens, UniProt O00321 1-342).
T10 sequence: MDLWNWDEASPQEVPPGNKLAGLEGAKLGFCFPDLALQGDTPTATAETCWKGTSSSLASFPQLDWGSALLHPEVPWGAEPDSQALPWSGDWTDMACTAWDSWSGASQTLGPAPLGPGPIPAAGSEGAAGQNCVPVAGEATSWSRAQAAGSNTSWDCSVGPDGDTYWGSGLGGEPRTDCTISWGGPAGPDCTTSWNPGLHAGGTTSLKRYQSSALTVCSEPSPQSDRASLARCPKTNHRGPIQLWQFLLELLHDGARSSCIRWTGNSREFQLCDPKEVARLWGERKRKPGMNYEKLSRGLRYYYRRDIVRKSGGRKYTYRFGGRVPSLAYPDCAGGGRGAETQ
The settings on record: protein: recombinant; tags: N-terminal GST; dsDNA, one strand shown. The gist of the method:
as §1

The target of another assay is T11, ELF3 (Homo sapiens, UniProt P78545 1-371).
T11 sequence: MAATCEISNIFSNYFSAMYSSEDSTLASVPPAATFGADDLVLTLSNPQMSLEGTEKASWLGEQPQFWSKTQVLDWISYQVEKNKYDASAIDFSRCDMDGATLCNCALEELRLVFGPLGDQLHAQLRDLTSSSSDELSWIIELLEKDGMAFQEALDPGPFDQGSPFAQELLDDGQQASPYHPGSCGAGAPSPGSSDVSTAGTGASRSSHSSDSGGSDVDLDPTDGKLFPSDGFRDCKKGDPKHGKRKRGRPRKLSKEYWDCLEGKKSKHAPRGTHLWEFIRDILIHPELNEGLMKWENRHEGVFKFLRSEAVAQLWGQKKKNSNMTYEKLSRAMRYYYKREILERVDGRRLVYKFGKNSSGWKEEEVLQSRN
The settings on record: protein: recombinant; tags: N-terminal GST; dsDNA, one strand shown. The gist of the method: as §1

For the next assay, the target named is ETV1 (Homo sapiens, UniProt P50549 1-477). The settings on record: protein: recombinant; tags: N-terminal GST; dsDNA, one strand shown. The essentials: as §1
Chain of ETV1 (P50549 whole entry): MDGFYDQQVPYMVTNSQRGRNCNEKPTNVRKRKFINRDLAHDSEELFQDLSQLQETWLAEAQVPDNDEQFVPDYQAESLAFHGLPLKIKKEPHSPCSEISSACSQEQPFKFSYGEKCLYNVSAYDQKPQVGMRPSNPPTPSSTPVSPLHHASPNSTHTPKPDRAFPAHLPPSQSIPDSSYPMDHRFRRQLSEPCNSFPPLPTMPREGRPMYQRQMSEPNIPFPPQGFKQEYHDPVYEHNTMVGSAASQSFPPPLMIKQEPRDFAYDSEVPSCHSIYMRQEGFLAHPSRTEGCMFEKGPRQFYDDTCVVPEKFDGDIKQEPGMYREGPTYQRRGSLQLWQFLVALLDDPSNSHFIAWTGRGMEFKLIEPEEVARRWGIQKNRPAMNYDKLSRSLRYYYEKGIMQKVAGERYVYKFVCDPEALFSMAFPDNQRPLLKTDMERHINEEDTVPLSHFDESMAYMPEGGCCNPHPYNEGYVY

Chain of HSF1 (Q00613 whole entry): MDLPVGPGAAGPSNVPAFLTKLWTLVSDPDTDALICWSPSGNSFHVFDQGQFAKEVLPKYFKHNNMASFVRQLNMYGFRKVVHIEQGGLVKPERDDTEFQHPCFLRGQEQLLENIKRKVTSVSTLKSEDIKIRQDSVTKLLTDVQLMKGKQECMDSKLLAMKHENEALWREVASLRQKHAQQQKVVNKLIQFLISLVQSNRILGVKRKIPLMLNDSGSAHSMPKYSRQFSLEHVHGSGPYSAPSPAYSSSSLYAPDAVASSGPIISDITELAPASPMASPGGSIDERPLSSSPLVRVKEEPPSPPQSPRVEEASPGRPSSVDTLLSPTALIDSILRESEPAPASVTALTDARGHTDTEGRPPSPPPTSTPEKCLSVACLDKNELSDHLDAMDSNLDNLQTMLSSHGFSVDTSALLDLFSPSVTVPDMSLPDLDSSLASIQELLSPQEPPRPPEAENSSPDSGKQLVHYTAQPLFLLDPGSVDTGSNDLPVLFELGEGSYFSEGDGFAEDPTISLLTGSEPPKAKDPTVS
Chain of ETV5 (P41161 whole entry): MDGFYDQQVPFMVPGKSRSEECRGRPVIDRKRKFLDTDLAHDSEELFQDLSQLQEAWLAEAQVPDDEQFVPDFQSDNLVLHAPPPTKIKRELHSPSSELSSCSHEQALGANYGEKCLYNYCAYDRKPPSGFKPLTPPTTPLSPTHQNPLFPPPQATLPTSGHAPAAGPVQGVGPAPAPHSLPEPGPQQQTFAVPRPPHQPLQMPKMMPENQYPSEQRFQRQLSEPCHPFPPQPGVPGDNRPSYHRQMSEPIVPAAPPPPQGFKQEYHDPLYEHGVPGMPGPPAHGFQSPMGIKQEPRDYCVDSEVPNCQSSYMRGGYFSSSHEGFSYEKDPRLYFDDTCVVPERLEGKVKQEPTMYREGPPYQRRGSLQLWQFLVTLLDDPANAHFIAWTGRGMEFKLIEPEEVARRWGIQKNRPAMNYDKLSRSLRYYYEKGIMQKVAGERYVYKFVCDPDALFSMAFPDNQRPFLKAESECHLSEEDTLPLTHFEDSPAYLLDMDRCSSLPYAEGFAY
Chain of ELF4 (Q99607 whole entry): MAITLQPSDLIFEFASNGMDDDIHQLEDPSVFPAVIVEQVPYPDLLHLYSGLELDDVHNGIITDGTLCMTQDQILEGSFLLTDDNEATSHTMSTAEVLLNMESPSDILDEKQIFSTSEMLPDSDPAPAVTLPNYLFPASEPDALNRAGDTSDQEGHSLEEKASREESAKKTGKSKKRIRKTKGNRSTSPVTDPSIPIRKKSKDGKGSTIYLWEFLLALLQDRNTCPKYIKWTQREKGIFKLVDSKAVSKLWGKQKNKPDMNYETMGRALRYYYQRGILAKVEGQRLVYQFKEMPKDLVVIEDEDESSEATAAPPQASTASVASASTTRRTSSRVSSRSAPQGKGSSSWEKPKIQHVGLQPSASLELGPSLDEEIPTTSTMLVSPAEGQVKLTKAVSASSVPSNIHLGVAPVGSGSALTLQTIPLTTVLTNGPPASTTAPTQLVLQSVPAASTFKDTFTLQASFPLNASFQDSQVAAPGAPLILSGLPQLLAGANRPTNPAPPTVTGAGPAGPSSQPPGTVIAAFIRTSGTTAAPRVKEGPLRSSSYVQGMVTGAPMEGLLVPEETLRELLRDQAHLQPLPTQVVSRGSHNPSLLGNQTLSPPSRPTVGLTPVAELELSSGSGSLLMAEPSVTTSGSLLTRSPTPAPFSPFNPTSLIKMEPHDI
Chain of SPIB (Q01892 whole entry): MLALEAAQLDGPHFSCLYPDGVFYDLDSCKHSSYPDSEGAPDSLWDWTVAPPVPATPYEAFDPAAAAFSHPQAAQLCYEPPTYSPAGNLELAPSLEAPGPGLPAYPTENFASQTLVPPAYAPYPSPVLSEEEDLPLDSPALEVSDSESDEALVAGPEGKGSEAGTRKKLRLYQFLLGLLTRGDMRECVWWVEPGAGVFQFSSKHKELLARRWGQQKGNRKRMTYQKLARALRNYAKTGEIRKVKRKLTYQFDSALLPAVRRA
Chain of ELF1 (P32519 whole entry): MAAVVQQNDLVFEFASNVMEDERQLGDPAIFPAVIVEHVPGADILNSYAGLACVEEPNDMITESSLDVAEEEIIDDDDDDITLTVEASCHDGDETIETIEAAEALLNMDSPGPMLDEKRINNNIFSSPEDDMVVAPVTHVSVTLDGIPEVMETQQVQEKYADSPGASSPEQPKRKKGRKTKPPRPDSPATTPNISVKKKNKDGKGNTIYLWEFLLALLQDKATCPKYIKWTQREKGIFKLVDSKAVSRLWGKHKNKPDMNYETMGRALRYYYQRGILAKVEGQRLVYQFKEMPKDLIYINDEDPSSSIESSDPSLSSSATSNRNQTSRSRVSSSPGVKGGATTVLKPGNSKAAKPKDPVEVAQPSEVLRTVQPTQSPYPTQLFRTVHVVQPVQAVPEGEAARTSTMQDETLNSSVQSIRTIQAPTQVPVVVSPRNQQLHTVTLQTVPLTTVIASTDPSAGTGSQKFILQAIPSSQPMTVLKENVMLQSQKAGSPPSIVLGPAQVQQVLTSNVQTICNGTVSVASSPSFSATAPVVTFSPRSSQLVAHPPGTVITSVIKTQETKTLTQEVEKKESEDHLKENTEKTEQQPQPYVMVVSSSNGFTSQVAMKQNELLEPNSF

Regarding CTGCCG, the binding signal is 1.28 fold enrichment (6-mer frequency, TF over GST control) with FLI1; 1.45 fold enrichment (6-mer frequency, TF over GST control) with ELK1; 1.36 fold enrichment (6-mer frequency, TF over GST control) in the assay with GABPA; 1.26 fold enrichment (6-mer frequency, TF over GST control) with ERG; 1.34 fold enrichment (6-mer frequency, TF over GST control) with ELF1; 1.39 fold enrichment (6-mer frequency, TF over GST control) in the assay with EHF. For the same sequence, the binding signal with SPI1 was 1.22 fold enrichment (6-mer frequency, TF over GST control); in the assay with SPIB, 1.41 fold enrichment (6-mer frequency, TF over GST control); in the assay with ELK3, 1.27 fold enrichment (6-mer frequency, TF over GST control); with FEV, 1.35 fold enrichment (6-mer frequency, TF over GST control); in the assay with ETV5, 1.36 fold enrichment (6-mer frequency, TF over GST control); with HSF1, 1.04 fold enrichment (6-mer frequency, TF over GST control). For the same sequence, the binding signal with SPIC was 1.31 fold enrichment (6-mer frequency, TF over GST control); with ELF4, 1.28 fold enrichment (6-mer frequency, TF over GST control); with ELK4, 1.24 fold enrichment (6-mer frequency, TF over GST control); with ETV2 it was 1.07 fold enrichment (6-mer frequency, TF over GST control); with ELF3, 1.09 fold enrichment (6-mer frequency, TF over GST control); in the assay with ETV1, 1.34 fold enrichment (6-mer frequency, TF over GST control).
